Where “and” joins values, the source holds several entries; their conditions need not be identical. Equal values may be shown once. ± gives the standard deviation of the averaged measurements.
Columns and labels:
[1] = tested on: DLD1; assay: cell viability (CellTiter-Glo) relative to plate median (fraction of plate median); higher = more viable cells; conditions: 5 µM; treatment time 24 h; reporter: 7TFP
In short: (§1)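 For this screen, colorectal cancer cell lines carrying stable lentiviral TCF/Wnt firefly luciferase reporters, either 7TFP or TCF4/Wnt, were seeded into 384-well plates. A day's wait of 24 h preceded addition of library compounds at a final 5 µM, which stayed on the cells for 24 h. Firefly luciferase or CellTiterGlo luminescence, read on parallel plates, was normalised to the plate median per well, and the reported value is the mean of two independent replicates.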

[2] = tested on: HCT116; assay: as above; conditions: 5 µM; treatment time 24 h; reporter: TCF4/Wnt
In short: as §1

[3] = tested on: SW480; assay: as above; conditions: 5 µM; treatment time 24 h; reporter: 7TFP
In short: as §1

[4] = tested on: DLD1; assay: TCF/Wnt firefly luciferase reporter signal relative to plate median (fraction of plate median); higher = higher Wnt reporter signal; conditions: 5 µM; treatment time 24 h; reporter: 7TFP
In short: as §1

[5] = tested on: SW480; assay: as above; conditions: 5 µM; treatment time 24 h; reporter: 7TFP
In short: as §1

SMILES | cell viability [1] | cell viability [2] | cell viability [3] | TCF/Wnt firefly luciferase reporter signal [4] | TCF/Wnt firefly luciferase reporter signal [5]
CC(=O)O[C@H]1CC[C@]2(C)[C@H]3C(=O)C=C4[C@@H]5[C@@H](C)[C@H](C)CC[C@]5(C(=O)O)CC[C@@]4(C)[C@]3(C)CC[C@H]2C1(C)C | 1.005 ± 0.0071 | 1.05 | 0.993 ± 0.011 | 1 ± 0.16 | 1.09 ± 0.028
NS(=O)(=O)c1cc2c(cc1Cl)NC(C1CC3C=CC1C3)NS2(=O)=O (stereo not given) | 0.973 ± 0.052 | 0.962 ± 0.0071 | 0.983 ± 0.0042 | 1.1 ± 0.035 | 0.879 ± 0.04
CC(C)NCC(O)c1ccc2ccccc2c1 (stereo not given) | 0.986 ± 0.035 | 1.01 ± 0.042 | 0.977 ± 0.0042 | 0.962 ± 0.097 | 1 ± 0.069
O=C1NCC(=O)N2CCCC12 (stereo not given) [Cyclo(glycylprolyl)] | 0.941 ± 0.037 | 0.9365 ± 0.005 | 0.959 ± 0.016 | 1.2 ± 0.085 | 0.978 ± 0.073
OC(CCN1CCCCC1)(c1ccccc1)C1CC2C=CC1C2 (stereo not given) | 0.9145 ± 0.0021 | 1.01 ± 0.12 | 0.947 ± 0.052 | 0.92 ± 0.23 | 0.835 ± 0.028
COc1ccc(-c2cc(=O)c3c(O)c(OC)c(O[C@@H]4O[C@H](CO[C@@H]5O[C@@H](C)[C@H](O)[C@@H](O)[C@H]5O)[C@@H](O)[C@H](O)[C@H]4O)cc3o2)cc1 | 0.933 ± 0.087 | 0.951 ± 0.056 | 0.897 ± 0.056 | 1.07 ± 0.035 | 1.08 ± 0.021
CN[C@H](CC(C)C)C(=O)N[C@H]1C(=O)N[C@@H](CC(N)=O)C(=O)N[C@H]2C(=O)N[C@H]3C(=O)N[C@H](C(=O)N[C@H](C(=O)O)c4cc(O)cc(O)c4-c4cc3ccc4O)[C@H](O)c3ccc(c(Cl)c3)Oc3cc2cc(c3O[C@@H]2O[C@H](CO)[C@@H](O)[C@H](O)[C@H]2O[C@H]2C[C@](C)(N)[C@H](O)[C@H](C)O2)Oc2ccc(cc2Cl)[C@H]1O | 1.08 ± 0.11 | 1.01 ± 0.014 | 0.979 ± 0.012 | 1.09 ± 0.057 | 1.02 ± 0.035
NCCc1ccc(O)c(O)c1 | 0.922 and 1 | 1.05 and 1.1 | 0.998 and 0.98 | 1.01 and 1.02 | 0.963 and 0.967
CN[C@@H]1[C@H](O[C@H]2[C@H](O[C@H]3[C@H](O)[C@@H](O)[C@H](NC(=N)N)[C@@H](O)[C@@H]3NC(=N)N)O[C@@H](C)[C@]2(O)CO)O[C@@H](CO)[C@H](O)[C@H]1O | 0.9855 ± 0.0078 | 1.13 ± 0.042 | 1.055 ± 0.0071 | 1.18 ± 0.071 | 1.11
NC(=O)c1ccc[n+]([C@@H]2O[C@H](COP(=O)([O-])OP(=O)(O)OC[C@H]3O[C@@H](n4cnc5c(N)ncnc54)[C@H](O)[C@@H]3O)[C@@H](O)[C@H]2O)c1 | 0.955 ± 0.11 | 0.956 ± 0.09 | 0.942 ± 0.027 | 1.1 ± 0.057 | 1.24 ± 0.071
O=c1ccc2cc(O)c(O)cc2o1 | 1.03 ± 0.19 | 1.13 ± 0.028 | 1.04 ± 0.014 | 0.994 ± 0.066 | 0.893 ± 0.015
O=C1c2cccc(O)c2C(=O)c2c(O)cccc21 | 0.96 ± 0.013 | 0.923 ± 0.12 | 0.992 ± 0.054 | 0.958 ± 0.12 | 1 ± 0.051
CC(Oc1ccccc1)C(=O)N[C@@H]1C(=O)N2[C@@H]1SC(C)(C)[C@@H]2C(=O)O (stereo not given in full) | 0.97 ± 0.032 | 0.928 ± 0.022 | 0.9865 ± 0.00071 | 1.07 ± 0.071 | 1.065 ± 0.0071
CC1(C)Oc2ccc3ccc(=O)oc3c2CC1O (stereo not given) | 0.993 ± 0.011 | 1.01 ± 0.042 | 1.07 ± 0.021 | 0.996 ± 0.19 | 0.791 ± 0.089
CCOc1ccc(NC(C)=O)cc1 | 0.956 ± 0.12 | 1.065 ± 0.0071 | 1 ± 0.021 | 1.01 ± 0.08 | 1.06 ± 0.05
CN(C)C(=O)C(CCN1CCC(O)(c2ccc(Cl)cc2)CC1)(c1ccccc1)c1ccccc1 | 0.892 ± 0.14 | 0.912 ± 0.033 | 0.983 ± 0.019 | 0.982 ± 0.28 | 0.816 ± 0.16
CC(=O)O[C@@H]1CC2C(C)(C)C(=O)CC[C@]2(C)C2CC[C@]3(C)C(=CC(=O)O[C@H]3c3ccoc3)[C@@]21C (stereo not given in full) | 1.05 ± 0.12 | 1.06 ± 0.17 | 1.07 ± 0.092 | 1.06 ± 0.11 | 0.949 ± 0.087
O=C(O)c1cc(/N=N/c2ccc(S(=O)(=O)Nc3ccccn3)cc2)ccc1O | 0.992 ± 0.0042 | 1 ± 0.078 | 1.04 ± 0.057 | 0.899 ± 0.083 | 0.837 ± 0.02
CC[C@H]1OC(=O)[C@H](C)[C@@H](O[C@H]2C[C@@](C)(OC)[C@@H](O)[C@H](C)O2)[C@H](C)[C@@H](O[C@@H]2O[C@H](C)C[C@H](N(C)C)[C@H]2O)[C@](C)(O)C[C@@H](C)/C(=N\OCOCCOC)[C@H](C)[C@@H](O)[C@]1(C)O | 1.03 ± 0.079 | 1.12 ± 0.26 | 1.12 ± 0.057 | 0.907 ± 0.13 | 1.03 ± 0.05
O=C(O)CCC(=O)Nc1ccc(S(=O)(=O)Nc2nccs2)cc1 | 0.9765 ± 0.0064 | 1.02 ± 0.028 | 1.04 ± 0.035 | 0.935 ± 0.12 | 1.03 ± 0.028
C[C@]12CCC(=O)C=C1C=C[C@@H]1[C@@H]2CC[C@@]2(C)[C@H]1CC[C@@]21CCC(=O)O1 | 0.884 ± 0.075 | 0.899 ± 0.049 | 0.969 ± 0.044 | 1.1 ± 0.071 | 1.025 ± 0.0071
OCC(O)C(O)C(O)C(O)C(O)CO (stereo not given) | 1.05 ± 0.042 | 1.035 ± 0.0071 | 0.986 ± 0.049 | 0.9515 ± 0.005 | 1.02 ± 0.091
CC(=O)[C@H]1CC[C@H]2[C@@H]3CC=C4C[C@@H](OC(=O)CCC(=O)O)CC[C@]4(C)[C@H]3CC[C@]12C | 1.02 ± 0.021 | 1.01 ± 0.018 | 0.975 ± 0.033 | 0.97 ± 0.03 | 1.1 ± 0.028
Oc1c(Cl)cc(Cl)cc1Sc1cc(Cl)cc(Cl)c1O | 1.03 ± 0.058 | 1.01 ± 0.022 | 0.99 ± 0.043 | 0.979 ± 0.059 | 0.959 ± 0.048
COc1ccnc(C[S+]([O-])c2nc3cc(OC(F)F)ccc3[nH]2)c1OC (stereo not given) | 0.961 ± 0.0042 | 1.03 ± 0.014 | 0.974 ± 0.036 | 1.06 ± 0.05 | 1.05 ± 0.071
CC[N+](CC)(CC)CCOc1cccc(OCC[N+](CC)(CC)CC)c1OCC[N+](CC)(CC)CC | 0.9365 ± 0.0021 | 0.972 ± 0.017 | 0.945 ± 0.093 | 0.989 ± 0.1 | 0.873 ± 0.21
CC(CN(C)C)CN1c2ccccc2CCc2ccccc21 (stereo not given) | 1 ± 0.021 | 0.929 ± 0.055 | 1.05 ± 0.086 | 0.93 ± 0.097 | 1.13 ± 0.099
